The target in this assay is Peroxisome proliferator-activated receptor gamma (Homo sapiens) (UniProt P37231). Briefly: PPARg partial agonist activation, primary screen, cell-based, luciferase reporter, luminescence (AID 504452).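 Also: Cos-1 cells carrying PPARgamma and a response element luciferase reporter.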 The following applies: at 5 µM, stronger effect = higher value; activation (% of full agonist control): measured here: relative to full agonist control. A general note: Reporter assays use an easily measured gene product as a stand-in for the process of interest.
Peroxisome proliferator-activated receptor gamma (Homo sapiens), sequence (P37231 whole entry, looked up): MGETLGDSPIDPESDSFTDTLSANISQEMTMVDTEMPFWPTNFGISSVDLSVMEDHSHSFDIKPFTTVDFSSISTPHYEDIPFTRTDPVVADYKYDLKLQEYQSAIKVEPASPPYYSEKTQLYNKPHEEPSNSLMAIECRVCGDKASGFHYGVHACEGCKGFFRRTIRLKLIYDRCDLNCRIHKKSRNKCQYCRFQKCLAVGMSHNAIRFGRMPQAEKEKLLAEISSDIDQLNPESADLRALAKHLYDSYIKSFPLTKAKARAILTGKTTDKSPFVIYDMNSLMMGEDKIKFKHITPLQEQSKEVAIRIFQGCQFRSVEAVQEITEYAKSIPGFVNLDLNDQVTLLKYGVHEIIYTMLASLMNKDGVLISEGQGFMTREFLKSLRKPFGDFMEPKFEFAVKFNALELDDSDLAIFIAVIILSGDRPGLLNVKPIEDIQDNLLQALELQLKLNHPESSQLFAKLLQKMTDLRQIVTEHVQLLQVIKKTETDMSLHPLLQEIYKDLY

Calls of active or inactive are those of the source. Rule as the data show it: active = activation above about 85%; inactive = the rest.

`Cc1ccc2[nH]c(=O)c(CN(Cc3cccs3)Cc3nnnn3CC3CCCO3)cc2c1` (configuration not stated): the activation (% of full agonist control) came out at 44.1% and the activation (% of partial agonist control) was 97.6% (active).

Take `Cc1cc(N2C(=O)C(O)=C(C(=O)c3cccs3)C2c2cccc(Br)c2)no1` (configuration not stated): the activation (% of full agonist control) was found to be 45.7% and the activation (% of partial agonist control) was 101% (active).

Take `Cc1cccc(NC(=O)CSc2nc(=O)n(CCN3CCOCC3)c3c2CCCC3)c1C`: the activation (% of full agonist control) was 33.1% and the activation (% of partial agonist control) is 73.2% (inactive).

For the compound `COc1ccc(S(=O)(=O)N2CCCCC2)cc1NC(=O)C1CSC2(C)CCC(=O)N12` (configuration not stated), the activation (% of full agonist control) was 40.2% and the activation (% of partial agonist control) was 89% (active).

With `O=C(c1ccc(F)cc1)c1cn(Cc2ccc(F)cc2)c2cc3c(cc2c1=O)OCCO3`, the activation (% of full agonist control) is 37.8% and the activation (% of partial agonist control) was 83.8% (inactive).

As to `Cc1ccc2cc(CN(Cc3ccccc3)Cc3nnnn3C3CCCC3)c(=O)[nH]c2c1`, the activation (% of full agonist control) stood at 39.2% and the activation (% of partial agonist control) is 86.8% (active).

For `O=C(c1cccc(S(=O)(=O)Nc2ccccc2Cl)c1)N1CCN(c2ccccc2O)CC1`, the activation (% of full agonist control) worked out at 28.5% and the activation (% of partial agonist control) was 63.2% (inactive).

Consider `O=C(NCc1ccccc1F)C(=O)NCC1CCCN1S(=O)(=O)c1ccccc1` (configuration not stated), for which the activation (% of full agonist control) worked out at 16.1% and the activation (% of partial agonist control) was 35.6% (inactive).

On to `CCOc1ccc2nc(N3C(=O)C(O)=C(C(=O)c4ccco4)C3c3ccco3)sc2c1` (configuration not stated), for which the activation (% of full agonist control) came to 38.5% and the activation (% of partial agonist control) was 85.2% (active).

On to `O=C(O)COc1ccccc1/C=C1\SC(=S)N(NC(=O)c2ccccc2O)C1=O`, for which the activation (% of full agonist control) was found to be 41.4% and the activation (% of partial agonist control) is 91.7% (active).

As to `COc1ccc(CN(Cc2ccccn2)C(=O)CN2C(=O)C(C)Oc3ccccc32)cc1` (configuration not stated), the activation (% of full agonist control) is 38.6% and the activation (% of partial agonist control) was 85.4% (active).

Consider `CCOc1cccc(/C(O)=C2/C(=O)C(=O)N(CCN3CCOCC3)C2c2ccncc2)c1` (configuration not stated), for which the activation (% of full agonist control) came out at 41.3% and the activation (% of partial agonist control) was 91.4% (active).

On to `COc1ccc(C)c2sc(N(CCCN(C)C)C(=O)CS(=O)(=O)c3ccc(F)cc3)nc12`, for which the activation (% of full agonist control) amounted to 31.2% and the activation (% of partial agonist control) is 69.1% (inactive).

Consider `O=C(CSc1nnc(Cc2cc(=O)[nH]c(=O)[nH]2)n1-c1ccc(Cl)cc1)N1CCc2ccccc21`, for which the activation (% of full agonist control) worked out at 46.6% and the activation (% of partial agonist control) is 103% (active).

For the compound `Cc1nn(Cc2cccc(C(=O)Nc3ccn(Cc4ccccc4F)n3)c2)c(C)c1[N+](=O)[O-]`, the activation (% of full agonist control) came out at 32.8% and the activation (% of partial agonist control) is 72.6% (inactive).

As for `Cc1[nH][nH]c(=O)c1C(c1c(C)[nH][nH]c1=O)c1cn(Cc2ccc(Cl)c(Cl)c2)c2ccccc12`, the activation (% of full agonist control) was found to be 35.5% and the activation (% of partial agonist control) was 78.5% (inactive).

With `O=C(O)CC1=C(Nc2ccccc2)C(=O)N(c2ccccc2)C1c1ccc(F)cc1` (configuration not stated), the activation (% of full agonist control) stood at 31% and the activation (% of partial agonist control) was 68.7% (inactive).

Take `CCn1cc(C(=O)N2CCN(c3ccc(OC)cc3)CC2)c2cc(OC)c(OC)cc2c1=O`: the activation (% of full agonist control) amounted to 27.6% and the activation (% of partial agonist control) is 61% (inactive).

In the case of `Cc1cc(N2C(=O)C(O)=C(C(=O)c3ccco3)C2c2cccc(Cl)c2)no1` (configuration not stated), the activation (% of full agonist control) was determined as 25.2% and the activation (% of partial agonist control) was 55.9% (inactive).

On to `COc1ccc2c(c1)c(CCN1C(=O)c3ccccc3C1=O)cn2C(=O)c1ccco1`, for which the activation (% of full agonist control) was determined as 27.3% and the activation (% of partial agonist control) was 60.4% (inactive).

Turning to `COc1ccc(N2CCN(C3CC(=O)N(Cc4ccc(N5CCCC5=O)cc4)C3=O)CC2)cc1` (configuration not stated), the activation (% of full agonist control) came out at 27.6% and the activation (% of partial agonist control) was 61.2% (inactive).

Turning to `OCCC1CN(Cc2cccn2-c2cccnc2)CCN1Cc1ccc(F)cc1` (configuration not stated), the activation (% of full agonist control) is 29.8% and the activation (% of partial agonist control) is 66% (inactive).

In the case of `O=C(C1=C(O)C(=O)N(CCN2CCOCC2)C1c1ccc(Cl)cc1)c1cc2ccccc2o1` (configuration not stated), the activation (% of full agonist control) came out at 37.3% and the activation (% of partial agonist control) is 82.6% (inactive).

`O=c1[nH]c2cc3c(cc2cc1CN(CCN1CCOCC1)C(=S)NCC1CCCO1)OCO3` (configuration not stated): the activation (% of full agonist control) came to 26.6% and the activation (% of partial agonist control) was 59% (inactive).

As for `Cc1nn(CC(=O)N2CCC(N3CCCCC3)CC2)c(=O)c2c1sc1ccccc12`, the activation (% of full agonist control) came to 27.9% and the activation (% of partial agonist control) is 61.8% (inactive).

For the compound `C[C@H](NC(=O)c1nc[nH]c1C(=O)N1CCc2ccccc2C1)C(=O)OCc1ccccc1`, the activation (% of full agonist control) turned out to be 29.5% and the activation (% of partial agonist control) was 65.3% (inactive).

With `CCOC(=O)/C=c1\s/c(=C\c2ccc3cc(OC)ccc3c2)c(=O)n1CC(=O)NCC1CCCO1` (configuration not stated), the activation (% of full agonist control) is 28.6% and the activation (% of partial agonist control) is 63.3% (inactive).

Turning to `COC(=O)c1cc(C(=O)N2CCN(c3cccc(Cl)c3)CC2)cc([N+](=O)[O-])c1`, the activation (% of full agonist control) was determined as 27% and the activation (% of partial agonist control) was 59.7% (inactive).

`O=S(=O)(NCC(c1ccco1)N1CCc2ccccc2C1)c1ccc(F)cc1` (configuration not stated): the activation (% of full agonist control) stood at 29.9% and the activation (% of partial agonist control) was 66.1% (inactive).

As for `Cc1c(CNCCC2=CCCCC2)c(C(=O)O)c(C)n1Cc1ccccc1`, the activation (% of full agonist control) came to 10% and the activation (% of partial agonist control) was 22.2% (inactive).

Take `Cc1cc(N2C(=O)C(=O)/C(=C(/O)c3ccc(F)cc3)C2c2ccc(F)cc2)no1` (configuration not stated): the activation (% of full agonist control) was 31.8% and the activation (% of partial agonist control) was 70.3% (inactive).

On to `Cc1cccc(N2CCN(C(=O)c3cccc(N4C(=O)C5CC=CC(C)C5C4=O)c3)CC2)c1C` (configuration not stated), for which the activation (% of full agonist control) came to 16.4% and the activation (% of partial agonist control) was 36.3% (inactive).

On to `Cc1nc2ccccn2c1/C(O)=C1\C(=O)C(=O)N(CCN2CCOCC2)C1c1ccncc1` (configuration not stated), for which the activation (% of full agonist control) was determined as 26.2% and the activation (% of partial agonist control) is 58.1% (inactive).

Turning to `CCOc1cc(C2C(C(=O)OC)=CN(Cc3ccc(Cl)cc3)C=C2C(=O)OC)ccc1O`, the activation (% of full agonist control) stood at 37.6% and the activation (% of partial agonist control) was 83.2% (inactive).

With `O=C(CCn1c(=O)c2sccc2n(CC(=O)OCc2ccccc2)c1=O)NCc1ccccc1`, the activation (% of full agonist control) was 31.1% and the activation (% of partial agonist control) is 68.8% (inactive).

With `Cc1cc(N2C(=O)C(O)=C(C(=O)c3ccco3)C2c2cccc(Oc3ccccc3)c2)no1` (configuration not stated), the activation (% of full agonist control) worked out at 32.2% and the activation (% of partial agonist control) is 71.3% (inactive).
